# The supplement of paper PMC9694430
# Columns and labels:
# Assay in all cases: thermal shift delta Tm vs DMSO control; higher = stronger stabilization (binding)
# Details in all cases: 12.5 µM; protein concentration 2 µM
# [1] = tested on: LOC_OS01G57100-cb003
# Outline: (§1)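 The melting temperature shift given here is a triplicate mean, measured against protein that received only DMSO. Melting temperatures came from Boltzmann fits of differential scanning fluorimetry data on E. coli-expressed, purified rice kinase domain constructs. Each 19.5 μl well contained 2 μM kinase, 100 mM potassium phosphate pH 7.5, 150 mM NaCl, 10% glycerol, 5 × SYPRO Orange and compound in DMSO. Plates were scanned from 25°C to 95°C at 0.05°C/s.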
# [2] = tested on: LOC_OS01G60330-cb001
# Outline: as §1
# [3] = tested on: LOC_OS01G60700-cb002
# Outline: as §1
# [4] = tested on: LOC_OS01G63280-cb003
# Outline: as §1
# [5] = tested on: LOC_OS01G67340-cb003
# Outline: as §1
# [6] = tested on: LOC_OS01G70970-cb002
# Outline: as §1
# [7] = tested on: LOC_OS02G07810-cb001
# Outline: as §1
# [8] = tested on: LOC_OS02G08530-cb003
# Outline: as §1
# [9] = tested on: LOC_OS02G14120-cb001
# Outline: as §1
# [10] = tested on: LOC_OS02G17970-cb001
# Outline: as §1
# [11] = tested on: LOC_OS02G45750-cb003
# Outline: as §1
# [12] = tested on: LOC_OS02G54510-cb004
# Outline: as §1
# [13] = tested on: LOC_OS03G04050-cb001
# Outline: as §1
# [14] = tested on: LOC_OS03G12390-cb001
# Outline: as §1
# [15] = tested on: LOC_OS03G27990-cb004
# Outline: as §1
# [16] = tested on: LOC_OS03G50450-cb001
# Outline: as §1
# [17] = tested on: LOC_OS03G50810-cb003
# Outline: as §1
# [18] = tested on: LOC_OS04G35114-cb001
# Outline: as §1
# [19] = tested on: T1, LOC_OS04G38480-cb003
# T1 sequence (whole entry): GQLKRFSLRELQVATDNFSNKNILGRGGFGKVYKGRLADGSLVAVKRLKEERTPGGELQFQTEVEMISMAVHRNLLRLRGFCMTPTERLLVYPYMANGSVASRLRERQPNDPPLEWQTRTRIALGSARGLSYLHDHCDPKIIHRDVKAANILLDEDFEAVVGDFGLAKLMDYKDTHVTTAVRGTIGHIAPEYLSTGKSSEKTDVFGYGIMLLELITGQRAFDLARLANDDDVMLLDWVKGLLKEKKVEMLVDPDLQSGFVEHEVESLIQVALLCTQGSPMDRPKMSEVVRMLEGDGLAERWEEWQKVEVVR
# Outline: as §1
# [20] = tested on: T2, LOC_OS04G41100-cb001
# T2 sequence (whole entry): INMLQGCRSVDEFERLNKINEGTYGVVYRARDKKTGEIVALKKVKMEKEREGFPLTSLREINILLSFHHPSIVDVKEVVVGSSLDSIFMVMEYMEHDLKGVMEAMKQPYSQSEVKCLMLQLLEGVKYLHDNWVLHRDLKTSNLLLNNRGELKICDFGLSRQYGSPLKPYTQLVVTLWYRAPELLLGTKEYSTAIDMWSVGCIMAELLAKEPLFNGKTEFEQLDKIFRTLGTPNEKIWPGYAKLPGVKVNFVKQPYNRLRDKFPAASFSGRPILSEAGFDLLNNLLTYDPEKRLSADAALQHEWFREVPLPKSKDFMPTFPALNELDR
# Outline: as §1
structure (smiles),measurement,setting,value
CNS(=O)(=O)C[C@H]1CC[C@H](N(C)c2[nH]cnc3nccc2-3)CC1 [Oclacitinib],thermal shift delta Tm,[1],1.69 °C
same,thermal shift delta Tm,[2],4.38 °C
same,thermal shift delta Tm,[3],1.12 °C
same,thermal shift delta Tm,[4],2.6 °C
same,thermal shift delta Tm,[5],2.18 °C
same,thermal shift delta Tm,[6],1.16 °C
same,thermal shift delta Tm,[7],0.11 °C
same,thermal shift delta Tm,[8],2.49 °C
same,thermal shift delta Tm,[9],4.19 °C
same,thermal shift delta Tm,[10],1.21 °C
same,thermal shift delta Tm,[11],3.43 °C
same,thermal shift delta Tm,[12],0.36 °C
same,thermal shift delta Tm,[13],0.63 °C
same,thermal shift delta Tm,[14],1.78 °C
same,thermal shift delta Tm,[15],1.09 °C
same,thermal shift delta Tm,[16],1.35 °C
same,thermal shift delta Tm,[17],1.01 °C
same,thermal shift delta Tm,[18],1.87 °C
same,thermal shift delta Tm,[19],0.99 °C
same,thermal shift delta Tm,[20],0.23 °C
COc1cc2/c(=N/c3ccc(Br)cc3F)nc[nH]c2cc1OCC1CCN(C)CC1 [Vandetanib (ZD6474)],thermal shift delta Tm,[1],0.28 °C
same,thermal shift delta Tm,[2],0.67 °C
same,thermal shift delta Tm,[3],1.17 °C
same,thermal shift delta Tm,[4],0.47 °C
same,thermal shift delta Tm,[5],1.64 °C
same,thermal shift delta Tm,[6],0.33 °C
same,thermal shift delta Tm,[7],0.65 °C
same,thermal shift delta Tm,[8],2.65 °C
same,thermal shift delta Tm,[9],10.4 °C
same,thermal shift delta Tm,[10],0.76 °C
same,thermal shift delta Tm,[11],3.64 °C
same,thermal shift delta Tm,[12],0.98 °C
same,thermal shift delta Tm,[13],0.67 °C
same,thermal shift delta Tm,[14],2.45 °C
same,thermal shift delta Tm,[15],2.29 °C
same,thermal shift delta Tm,[16],1.05 °C
same,thermal shift delta Tm,[17],2.26 °C
same,thermal shift delta Tm,[18],8.6 °C
same,thermal shift delta Tm,[19],3.76 °C
same,thermal shift delta Tm,[20],0.73 °C
N#CC(=C(/N)Sc1ccccc1N)/C(C#N)=C(\N)Sc1ccccc1N,thermal shift delta Tm,[1],-0.44 °C
same,thermal shift delta Tm,[2],2.17 °C
same,thermal shift delta Tm,[3],0.48 °C
same,thermal shift delta Tm,[4],2.36 °C
same,thermal shift delta Tm,[5],0.77 °C
same,thermal shift delta Tm,[6],0.62 °C
same,thermal shift delta Tm,[7],1.33 °C
same,thermal shift delta Tm,[8],1.04 °C
same,thermal shift delta Tm,[9],0.63 °C
same,thermal shift delta Tm,[10],0.85 °C
same,thermal shift delta Tm,[11],0.68 °C
same,thermal shift delta Tm,[12],-0.59 °C
same,thermal shift delta Tm,[13],0.78 °C
same,thermal shift delta Tm,[14],1.33 °C
same,thermal shift delta Tm,[15],0.63 °C
same,thermal shift delta Tm,[16],0.62 °C
same,thermal shift delta Tm,[17],0.78 °C
same,thermal shift delta Tm,[18],-0.47 °C
same,thermal shift delta Tm,[19],-1.15 °C
same,thermal shift delta Tm,[20],0.28 °C
